Measured values from ChEMBL document CHEMBL3433997, “St. Jude Leishmania screening dataset” (2016).

The compounds below were run against Solute carrier family 2, facilitated glucose transporter member 1 (Homo sapiens) (UniProt P11166) (assay: ST_JUDE_LEISH: Cytotoxicity at 2uM final concentration against transgenic Leishmania Mexicana promastigotes LmGLUT1 that are glucose transport deficient and complemented with the human glucose transporter GLUT1. Activity is measured by DNA content using SYBR green in vitro).
Solute carrier family 2, facilitated glucose transporter member 1 (Homo sapiens), sequence (P11166 whole entry): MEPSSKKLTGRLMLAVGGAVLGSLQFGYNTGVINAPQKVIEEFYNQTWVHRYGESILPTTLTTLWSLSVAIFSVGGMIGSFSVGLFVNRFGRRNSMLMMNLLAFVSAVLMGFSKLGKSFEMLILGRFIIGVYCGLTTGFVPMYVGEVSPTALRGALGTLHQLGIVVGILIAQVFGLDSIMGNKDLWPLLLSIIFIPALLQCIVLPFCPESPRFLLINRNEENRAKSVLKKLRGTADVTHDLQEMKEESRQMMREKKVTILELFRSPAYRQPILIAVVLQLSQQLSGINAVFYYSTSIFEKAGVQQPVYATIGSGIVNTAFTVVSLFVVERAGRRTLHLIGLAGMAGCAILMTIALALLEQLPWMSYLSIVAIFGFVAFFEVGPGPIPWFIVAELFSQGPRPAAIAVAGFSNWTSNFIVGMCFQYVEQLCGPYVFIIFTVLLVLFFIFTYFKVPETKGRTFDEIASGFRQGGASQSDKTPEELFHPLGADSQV
Type: functional
CC(C)(C)c1ccc2[nH]c(-c3ccc(/C=C/C(=O)NC4CCN(Cc5ccccc5)CC4)cc3)nc2c1 showed an inhibition of 9.73%.
CCN(CC)/C(=N/C(=N)NCc1cccc(Cl)c1)NCCCCCCN/C(=N\C(=N)NCc1cccc(Cl)c1)N(CC)CC was tested, and the inhibition was 4.23%.
O=C(O[C@H]1CN[C@H](C#Cc2cc3ncnc(Nc4ccc5c(ccn5S(=O)(=O)c5cccs5)c4)c3s2)C1)N1CCOCC1 showed an inhibition of 9.76%.
CC(C)C[C@H](NC(=O)[C@H](Cc1ccccc1)N(C[C@H](Cc1ccccc1)NC(=O)OC(C)(C)C)C(=O)C(F)(F)F)C(=O)NC1CCN(Cc2ccccc2)CC1 showed an inhibition of 5.24%.
CS(=O)(=O)c1cccc(-c2cnc3[nH]cc(-c4ccc(C(=O)O)cc4)c3c2)c1 gave an inhibition of 1.01%.
For O=C(Nc1ccc(F)c(Cl)c1)NC1CCN(c2ccnc3cc(Cl)ccc23)C1 (centres undefined), the inhibition was 6.4%.
Compound COc1cccc(CCc2cccc(CNC(C)=O)c2)c1 has an inhibition of 5.81%.
Work on O=C(NCc1ccc(F)cc1)Nc1ccc(-c2cccc(-c3nc4cc(C(F)(F)F)ccc4[nH]3)c2)cc1 yielded an inhibition of 3.93%.
For CNC(=O)c1cc(S(=O)(=O)N2CCN(c3ccccn3)CC2)c(C)s1, the inhibition was -1.34%.
Work on CCCCCCN1CCC(CNCc2cccc([N+](=O)[O-])c2)CC1 yielded an inhibition of 5.28%.
CC(=O)Nc1ccc(CN(Cc2ccc(F)cc2)Cc2cccc(Oc3ccccc3)c2)cc1 was tested, and the inhibition was 3.19%.
For CCOC(=O)c1c(NC(=O)c2ccccc2)sc2c(O)c(CNC3CCCCC3)ccc12, the inhibition was -1.14%.
CCN(CC)CCN(Cc1ccc(-c2ccc(C(F)(F)F)cc2)cc1)C(=O)Cn1c(CCc2c(F)ccc(F)c2F)nc(=O)c2ccccc21 was tested, and the inhibition was 0.63%.
For CCCCc1ccc2[nH]c(NC(=O)OC)nc2c1, the inhibition was 10.2%.
With CNCCNCc1cccc(-c2ccc(-c3nc4cccc(C)c4[nH]3)cc2)c1 the inhibition was -1.62%.
CCN(CC)C(C)(C)CN(Cc1ccc(-c2ccc(C(F)(F)F)cc2)cc1)C(=O)Cn1c(CCc2cccc(F)c2F)nc(=O)c2ccccc21 gave an inhibition of 6.6%.
Work on O=C(NC1CCC(N2CCC(c3ccccc3C(F)(F)F)CC2)CC1)c1cc2ccccc2[nH]1 (centres undefined) yielded an inhibition of 8.86%.
For CC(C)OC(=O)c1ccccc1S(N)(=O)=O, the inhibition was 15.3%.
For COc1ccc2nccc([C@@H](O)CN3CCC(NC(=O)COc4nc(SCc5ccc(F)cc5)nc5c4CCC5)CC3)c2c1, the inhibition was 1.06%.
Cc1cccc(C)c1CNc1cccc(-c2nc(C)c(C)[nH]2)c1 gave an inhibition of 5.39%.
Compound CN(C)c1ccc(CN2CCC(CNC(=O)c3cc(-c4cccc(C(F)(F)F)c4)cs3)C2)cc1 (centres undefined) has an inhibition of 2.15%.
With COc1ccc(NC(=O)/C=C/c2ccccc2Cl)cc1OCCN1CCC(NCc2ccccc2)CC1 the inhibition was 3.15%.
Compound N#CCSc1nnc(-c2ccccc2)c2ccccc12 has an inhibition of 2.6%.
Compound CCN(CC)CCN(Cc1ccc(-c2ccc(C(F)(F)F)cc2)cc1)C(=O)Cn1c(CCc2cccc(F)c2F)nc(=O)c2ccccc21 has an inhibition of 1.51%.
For O=C(NCCCCN1CCC(c2cccc3ccccc23)CC1)c1ccc(NC(=O)c2ccc(Cl)cc2)cc1, the inhibition was 1.07%.
For Cc1cc(C(=O)NC2CCN(Cc3ccccc3)CC2)ccc1-c1nc2cc(Cl)c(Cl)cc2[nH]1, the inhibition was 3.63%.
COc1ccc2ncc(Cl)c(CCN3CCC(NCc4ccc5c(n4)NC(=O)CO5)CC3)c2c1 was tested, and the inhibition was 7.95%.
Compound CC1(C)N=C(N)N=C(N)N1c1ccc(Oc2ccccc2)cc1 has an inhibition of 1.59%.
With Cc1cc(Nc2ccc(C)c(Cl)c2)n2nc(C(F)(F)F)nc2n1 the inhibition was 6.65%.
With COc1cccc(OC)c1OCCCON1C(=N)N=C(N)NC1(C)C the inhibition was 1.91%.
Work on CCN(CC)CCN(Cc1ccc(-c2ccc(C(F)(F)F)cc2)cc1)C(=O)Cn1c(CCc2cc(F)c(F)cc2F)nc(=O)c2ccccc21 yielded an inhibition of 13.6%.
With CC(CN1CCN(C)CC1)C(=O)Nc1ccc(-c2cccc(-c3nc4ccccc4[nH]3)c2)cc1 (centres undefined) the inhibition was 2.41%.
CC(C)CNC(=O)c1ccnc(-c2ccc(CNC3Cc4ccccc4C3)cc2)c1 was tested, and the inhibition was -0.85%.
Compound O=C(Nc1cc(Cl)cc(Cl)c1)c1cnn(-c2ccc(F)cc2)c1C1CCNCC1 has an inhibition of -0.33%.
With Cc1cccc(C)c1OC(=O)C(C)C(O)C1(Sc2ccccc2)CCN(C)CC1 (centres undefined) the inhibition was 5.2%.
With N=C1SC(=Cc2cn[nH]c2-c2ccc(F)cc2)C(=O)N1c1nccs1 the inhibition was 0.88%.
With CCC(NC[C@@H](O)[C@H](Cc1ccccc1)NC(=O)c1cc(C2CCCC2)cc(N2CCCC2=O)c1)c1cccc(Cl)c1 (some centres undefined) the inhibition was 2.16%.
For CCOc1cc(C)c(C2CCN(CCCCNC(=O)c3ccc(NC(=O)c4ccc(Cl)cc4)cc3)CC2)cc1C, the inhibition was -0.49%.
For C=Cc1c(C2CCN(CCCCNC(=O)c3ccc(-c4ccc(C#N)cc4)cc3)CC2)ccc2c1CCCC2, the inhibition was 1.77%.
